This is a sample that favours compounds with a hit; in the whole collection about 6.2% have one here.
HT1080NT lethal: kills 2HG-producing HT-1080-NT fibrosarcoma cells. HT-1080-NT fibrosarcoma viability, CellTiter-Glo ATP luminescence, 48 h. Potency, µM (top dose mostly 46.1 µM), actives largely listed as cytotoxic. 360,000 compounds, 1.6% hits;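 also: NT is the 2HG producing partner of a matched IDH1 knockdown line; nearly all actives have a fitted effect of over 55% in size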
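A 48-hour cytotoxicity screen used HT-1080-NT cells plated 2 hours before compound delivery. ATP-based CellTiter-Glo luminescence measured viability, normalized to DMSO and no-cell controls.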
HT1080 IDH1KD tx: kills HT-1080 cells with IDH1 knockdown; HT-1080 IDH1 knockdown viability, ATP luminescence, 48 h; 360,000 compounds, 2% hits; Potency, µM (top dose mostly 46.1 µM), hits mostly cytotoxic
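Viability of IDH1-knockdown HT-1080 fibrosarcoma cells was assessed by CellTiter-Glo after 48 h at 37 °C with titrated compound; concentration-effect curves were classified by fit quality and response size.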
KB-V1 MDR tox: kills drug-selected multidrug resistant KB-V1 cells; KB-V1 MDR cells viability, CellTiter-Glo, 72 h; 400,000 compounds, 3.4% hits; AID 1347076; Potency, µM (highest dose often 46.1 µM), usual class: cytotoxic; also: nearly all actives have a fitted effect of over 60% in size
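qHTS viability screen in drug-selected KB-V1 MDR cells: 72 h compound treatment at 37 degrees C, ATP luminescence end point.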
ATXN2 expr inh: reduces ATXN2 reporter expression in HEK-293 cells; AID 1745845; Potency, µM (titrated, usually from 57 µM), usual class: inhibitors; 360,000 compounds, 0.72% hits; HEK-293 ATXN2-luciferase reporter, luminescence, 24 h; also: nearly all actives have a fitted effect of over 55% in size
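qHTS (up to 57 uM final) was run with 24 h compound exposure of reporter cells at 37 °C. Each well was multiplexed: SteadyGlo luminescence measured ATXN2-luciferase expression after a fluorogenic Gly-Phe-AFC viability readout (25 uM final).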
S2 tox: viability counter-screen for ATXN expression inhibitors | AID 651635 | Potency, µM (doses to about 56.7 µM), most hits filed as cytotoxic | S2 cells (HEK-293 line with an ATXN2-luciferase reporter) viability, CellTiter-Fluor protease fluorescence, 24 h | 400,000 compounds, 0.49% hits; also: nearly all actives have a fitted effect of over 40% in size
KB-3-1 cytotox: KB-3-1 parental cell cytotoxicity; 400,000 compounds, 1.4% hits; KB-3-1 viability, CellTiter-Glo ATP luminescence, 72 h; Potency, µM (highest dose often 46.1 µM), actives largely listed as cytotoxic; also: nearly all actives have a fitted effect of over 60% in size
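KB-3-1 parental drug-naive adenocarcinoma cells in DMEM/10% FBS, incubated 72 h at 37 C with pin-transferred compounds across a concentration series. Viability by CellTiter-Glo luminescence; concentration-response curves fitted after normalization.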
Numbers stand for hits; - = inactive; ? = inconclusive; . = no result given; [ ] = another dose, or the depositor's remark. Calls follow the shape of the dose curve; as a rule, active = well fitted curve in the direction sought with a large enough effect; inconclusive = small, poorly fitted or top-dose-only effect, or another doubt; inactive = no such curve, though single readings can be large; an effect the other way counts as inactive or inconclusive.

SMILES	HT1080NT lethal	HT1080 IDH1KD tx	KB-V1 MDR tox	ATXN2 expr inh	S2 tox	KB-3-1 cytotox
CCCc1nc2cccnc2n1C1CCN(C(=O)Cn2nccc2C)CC1	.	.	.	.	-	.
CC(C)/C=C1\CC/C(=C\c2ccc(N(C)C)cc2)C1=O	-	-	?	-	-	-
O=C(N/N=C/c1cccc2ccccc12)c1ccncc1	-	-	?	.	-	-
Cc1ccc(C(C)C)c(OCCCN2C(=O)NC(C)(C)C2=O)c1	-	-	15µM	-	-	-
CS(=O)(=O)N1CCN(c2ccccc2NC(=O)c2cc(Br)ccc2Cl)CC1	-	-	-	-	-	?
COc1ccc(C(=O)NCCn2cc(SCc3cccc(F)c3)c3ccccc32)cc1OC	.	.	?	17.8µM	?	?
O=C(NCCSc1ccccn1)c1ccc(Cl)cc1	-	-	-	-	-	-
Cc1nn(-c2ccccc2)c2c1C(c1ccc(O)c(O)c1)N1C(=N2)C(Nc2ccccc2)=Nc2ccccc21 (stereo not given)	-	-	-	-	?	-
CN[C@H]1CCc2cc(OC)c(OC)c(OC)c2-c2ccc(N(C)CC(OC)OC)c(=O)cc21	4.1µM	?	?	.	14µM	2.6µM
CC(=Nc1ccccc1)C1=C(O)CSC1=O	-	-	-	-	-	-
CC(C)C[C@H]1CN([C@@H](Cc2ccccc2)CN2CCC[C@@H]2CN2C(=O)C(=O)NC[C@@H]2Cc2ccccc2)C(=O)C(=O)N1CC1CCCCC1	?	16.4µM	-	?	20µM	?
Cc1noc(NC(=O)c2ccc(Cl)cc2)c1Cl	-	?	-	-	-	-
COc1cccc(C(=O)Nc2nc(-c3nnn(-c4cccc(Cl)c4C)c3C)ns2)c1	.	.	-	-	-	14.6µM
O=C(c1cc2sccc2n1Cc1ccccc1)N1CCc2ccccc21	-	?	10µM	-	-	-
CC(=O)C1=C(C)OC(N)=C(C#N)C1c1cc([N+](=O)[O-])ccc1Cl (stereo not given)	16µM	?	-	-	-	-
CCN(CC)CCNC(=O)C1CCN(C(=O)c2cnn(-c3ccccc3)c2-n2cccc2)CC1	.	.	-	-	-	-
O=c1[nH]c(=S)[nH]c2nc[nH]c12	.	.	?	.	.	-
COc1cc(-c2cc(-c3ccc(O)cc3)nc(N)c2C#N)ccc1O	?	?	?	-	-	?
CC(C)CC1C(=O)N(Cc2cn(CCC3OCCO3)nn2)CCS(=O)(=O)N1Cc1ccc(-c2ccccc2)cc1 (stereo not given)	?	-	15µM	?	?	?
CCN(CC)c1nc(C#N)nc(N2CCOCC2)n1	.	.	?	.	.	-
Cc1nc2nc(SCC(=O)NC3CCC(C)CC3)nn2c(C)c1Cc1ccccc1 (stereo not given)	.	.	-	-	?	-
O=C(N[C@@H](Cc1ccccc1)C(=O)N[C@@H](Cc1ccccc1)C(=O)O)OCc1ccccc1	-	-	-	-	-	-
COc1ccc(/C=N/Nc2nonc2N)cc1OC	-	-	?	-	-	?
CCc1nn2c(=O)c(S(=O)(=O)Nc3ccc(OC)c(Cl)c3)c(C)nc2s1	.	.	-	-	-	-
COc1ccc(NC(=O)CSc2nnc(NC(=O)NC3CCCCC3)s2)cc1OC	.	.	-	-	-	-
SMILES	HT1080NT lethal	HT1080 IDH1KD tx	KB-V1 MDR tox	ATXN2 expr inh	S2 tox	KB-3-1 cytotox
O=C(NCc1ccco1)c1ccc(CS(=O)(=O)Cc2ccc(Cl)cc2)o1	-	-	15µM	-	-	-
COC(=O)CN(c1ccc(OC)cc1)S(=O)(=O)c1ccc(OC)c(OC)c1	-	-	?	-	-	-
COc1ccc(-c2cc(C(=O)NCCc3ccccc3)c3c(-c4ccccc4)[nH]nc3n2)cc1	.	.	?	-	?	-
COc1ccc(OC)c(C(=O)N(Cc2cc3cccc(C)c3nc2N2CCC(O)CC2)C2CC2)c1	.	.	.	.	-	.
Cc1ccc(-c2ccccc2NC(=O)CS(=O)CC(=O)Nc2ccc(C)c(Cl)c2)o1 (stereo not given)	-	23.1µM	-	?	-	-
CCOC(=O)N1CCN(C(=O)c2ccc(N(Cc3ccccc3)S(C)(=O)=O)cc2)CC1	-	-	16.4µM	-	-	-
